Compound activity deposited in PubChem by several laboratories.
Hits are enriched below; roughly 3.9% of the tested compounds scored in any of these assays.
HIF-2a block – blocks HIF-2a reporter activity | 786-0 RCC cells HIF-2a reporter, luciferase luminescence, overnight | inhibition, % at 18.8 µM | actives 0.72% (n = 360,000) | AID 624352;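 active = inhibition of the luminescence signal of 40% or more relative to plate controls, in a single-dose primary screen at 18.75 µM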
aSyn UTR inh – MLPCN primary screen, SNCA 5' untranslated region. actives 0.82% (n = 300,000). inhibition, % (tested at 7.5 µM). alpha-synuclein 5'UTR reporter, inhibitor activity; in the data active = inhibition above about 60%;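 also: H4 neuroglioblastoma cells stably carrying SNCA 5'UTR luciferase fusion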
TWEAK-Fn14 inh – blocks TWEAK-Fn14 interaction in a reporter cell assay; actives 2% (n = 360,000); TWEAK-stimulated Fn14 reporter cells, luciferase luminescence, 8 h; inhibition, % at 10 µM; in the data active = inhibition above about 50%
HSP90 refold inh – inhibitors of HSP90 luciferase refolding in rabbit reticulocyte lysate; luciferase refolding luminescence, 3 h; inhibition, % at 5.6 µM; actives 0.91% (n = 290,000);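 active = inhibition above the screen-wide mean plus 3 SD, computed separately per campaign, cut at about 16% in these data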;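 also: inhibitors lower the luminescence because luciferase stays unfolded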
TRAIL sens C8 – caspase-8 TRAIL sensitization. NB7+C8 cells + TRAIL, ATPlite viability luminescence. inhibition (viability loss, TRAIL sensitization), % at 10 µM. actives 1% (n = 360,000). AID 624354;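 active = compounds causing at least 50% loss of cell viability in the single-dose screen, relative to plate controls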
TROY signal inh – blocks TROY-dependent signaling in reporter cells; Q293 LMP1-TROYcd NF-kB luciferase reporter, 4 h; inhibition, % at 10 µM; actives 0.98% (n = 360,000); AID 1347056;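 active = compounds whose plate-normalised and pattern-corrected inhibition of the luciferase reporter signal at the single screening dose is 50% or more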
Numbers stand for hits; – = inactive; · = no result shown.

SMILES	HIF-2a block	aSyn UTR inh	TWEAK-Fn14 inh	HSP90 refold inh	TRAIL sens C8	TROY signal inh
O=[N+]([O-])c1ccc(S(=O)Cc2ccccc2)c([N+](=O)[O-])c1 (stereo not drawn)	93	·	–	·	66	74
COc1ccc(C(=O)N/N=C\c2coc3ccc(Cl)cc3c2=O)cc1	–	–	–	–	–	–
CCOC(=O)c1cccc(N2C(N)=NC(N)=NC2(C)C)c1	–	–	–	–	67	–
Cc1noc(C)c1S(=O)(=O)NC(=O)C1(C)CCN1C(=O)c1ccc(C2CCCCC2)cc1 (stereo not drawn)	–	·	–	·	–	–
CCCNC(=O)CSCc1nc(-c2ccc(SC)cc2)oc1C	–	–	–	–	–	–
CCCCCc1nc2sc3c(c2c(=O)n1NC(=O)c1ccc([N+](=O)[O-])cc1)CC(C)(C)OC3	–	–	70.2	–	–	–
O=C(COc1ccc(Cl)cc1Cl)N(C1CCCCC1)C1CCS(=O)(=O)C1 (stereo not drawn)	–	·	–	·	–	–
O=c1[nH]c(Nc2ccc(F)cc2)cc2ccccc12	–	–	–	16.4	–	–
CC1=CC(C)(C)Nc2ccccc21	–	92	–	–	–	–
Cc1cc(=O)n(C)c2ccccc12	–	–	–	–	–	–
COc1ccc(-c2c(C(F)(F)F)[nH]n3c(=O)cc(-c4ccccc4)nc23)cc1	–	–	–	–	–	51
Cc1ccc(CNC(=O)c2cc3c(C)nc4ccccc4c3o2)cc1	–	–	61	–	–	–
COc1ccc(-n2nc(C(=O)NCC(=O)N3CCN(C)CC3)c3ccccc3c2=O)cc1OC	–	–	–	–	–	–
Cn1nc(C(=O)NCCc2ccc(S(N)(=O)=O)cc2)c2ccccc2c1=O	–	–	–	–	–	–
Cc1ccc(CN=c2c([N+](=O)[O-])nn(-c3cccc(C)c3)n2O)cc1	–	–	–	–	49.0	–
O=C(CCCN1C(=O)/C(=C\c2ccco2)SC1=S)Nc1ccc2ccccc2c1	–	–	59.0	–	–	–
COc1ccc(N=C2NN=C(c3c(C)[nH]c4ccccc34)CS2)cc1	–	–	–	–	–	–
Cc1cccc(OCCCC(=O)Nc2ccc(S(=O)(=O)Nc3onc(C)c3C)cc2)c1C	–	–	–	–	–	–
Cn1nc(-c2ccccn2)nc2c(=O)n(C)c(=O)nc1-2	71	94	102	87	96	57
CCCN(C)C1CN(Cc2cn(Cc3ccc(C)cc3)nn2)S(=O)(=O)C1 (stereo not drawn)	–	·	–	·	–	–
CCCNC(=O)C(Cc1ccc(Br)cc1)NC(=O)c1ccc(C#N)cc1 (stereo not drawn)	–	·	–	·	–	–
COc1ccc(-c2cc(C(=O)N/N=C/c3cccnc3)c3ccccc3n2)cc1	–	·	–	–	54.1	–
COc1ccc(-n2nc(C(=O)NCC(=O)N3CCN(c4ccccc4F)CC3)c3ccccc3c2=O)cc1OC	–	–	–	–	53.1	–
COc1ccc(/C=C/C(=O)c2cc(Br)ccc2OC(=O)c2ccco2)cc1OC	–	–	–	–	–	–
O=C(c1ccc2nc(N3CCCCC3)sc2c1)N1CCN(Cc2ccc3c(c2)OCO3)CC1	–	–	–	31.4	–	–
SMILES	HIF-2a block	aSyn UTR inh	TWEAK-Fn14 inh	HSP90 refold inh	TRAIL sens C8	TROY signal inh
C(=N\n1cnnc1)/c1nc2ccccc2[nH]1	–	–	–	–	–	–
COc1ccc(C2=NN(C(=O)COc3ncnc4ccccc34)C(c3ccco3)C2)cc1 (stereo not drawn)	–	64	–	–	–	–
O=C(NCCCl)Nc1cc([N+](=O)[O-])ccc1Cl	–	–	–	–	–	61.9
COc1cccc(C(C(=O)NCc2ccccc2)N2CCN(c3cccc(C)c3C)CC2)c1OC (stereo not drawn)	–	·	·	·	–	·
CN(C)CCCNC(=S)NCC(c1ccc(Cl)cc1Cl)c1c[nH]c2ccccc12 (stereo not drawn)	–	111	–	–	–	–
Cc1nccn1CC(O)Cn1c2ccccc2c2ccccc21 (stereo not drawn)	–	–	84	–	–	·
CC1=NCC(C)c2c1[nH]c1ccccc21 (stereo not drawn)	–	–	–	–	–	75.0
O=C(CCCC(=O)c1ccc(O)cc1)c1ccc(O)cc1	–	–	–	·	–	–
O=C(c1ccc(F)cc1)C(CN1CCOCC1)c1ccccc1 (stereo not drawn)	–	–	74	–	–	–
COc1ccc(-c2cn3c(C)c(C(=O)Nc4cc(NC(C)=O)ccc4OC)sc3n2)cc1	–	–	–	54	–	–
COC(=O)/C=C1\OCc2c(F)cccc21	–	·	·	·	–	·
O=C1NC[C@H](CCCCN2C[C@H](Cc3ccccc3)N(Cc3ccccc3)C(=O)C2=O)N(CCC2CCCCC2)C1=O	–	·	–	·	–	–
C[C@H](O)[C@@H]1C(=O)N2CCc3ccc(-c4ccccc4)cc3[C@@H]2C[C@@H]1N(C)C(=S)Nc1ccc(F)cc1	–	·	–	·	–	–
COC(=O)Cn1ccnc1[N+](=O)[O-]	–	·	–	·	–	–
COC(=O)Nc1nc(-c2ccccc2)c(C(=O)c2ccccc2)s1	–	100.0	–	–	–	–
NC(=Nc1ccccc1)N(c1ccccc1)c1ccccc1	–	·	–	·	–	–
CCCn1c(N2CCN(CC(=O)c3c(C)n(C)c4ccc(OC)cc34)CC2)nc2c1c(=O)[nH]c(=O)n2C	–	63	–	–	–	–
CN(C)c1ccc(C=C2C=C(c3ccccc3)OC2=O)cc1	–	·	–	·	–	–
O=C(Cc1cccs1)N/N=C/C(Br)=C/c1ccccc1	–	–	–	–	–	–
CC1CC(CN)CC(CO)C1 (stereo not drawn)	–	–	53.2	–	–	–
N#CC1(c2ccc(NC(=O)c3ccccc3)cc2)CCCC1	–	–	–	–	53.6	–
Cc1cccc(C(C)C)c1NC(=O)c1ccc(OCC2CCCO2)cc1 (stereo not drawn)	–	·	–	·	–	–
CN=C1N(C)C[C@@H]2[C@@H]3C(=O)N(C)C(=O)[C@@H]3[C@](Cc3ccccc3)(C(=O)OC)N12	–	·	–	·	–	–
O=C(O)c1ccc(/C=C(\c2nc3ccccc3[nH]2)c2nc3ccccc3s2)cc1	–	–	–	–	–	–
COc1cccc(-c2nc(NC(C)C)c3ccccc3n2)c1O	–	–	68	–	–	–
SMILES	HIF-2a block	aSyn UTR inh	TWEAK-Fn14 inh	HSP90 refold inh	TRAIL sens C8	TROY signal inh
CCOc1ccc(C(=O)Nc2cc(C)c3c(=O)oc4ccccc4c3n2)cc1	–	–	–	–	56	–
Cc1cccc(/C=C/c2nc3ccccc3c(=O)[nH]2)c1	–	–	–	–	55.0	–
CCC(C)Nc1nc(-c2ccccn2)nc2ccccc12 (stereo not drawn)	–	69	–	–	–	–
CC(C)C(=O)Nc1cccc(COc2ccc(CN(Cc3ccccc3)C(=O)OC(C)(C)C)cc2)c1	–	·	70	·	–	–
CCn1c2ccccc2c2cc(NC(=O)c3coc(=O)c(Br)c3)ccc21	–	–	74	–	–	–
CCCCn1c2c(c(=N)c3c1CCC3)CCC2	–	·	–	–	–	–
CCCCCCCCCC[n+]1cccc2c3ccccc3ccc21	–	–	73	–	–	51
COc1cc(/C=C2/SC(=S)NC2=O)ccc1OS(=O)(=O)c1ccc(C)cc1	–	–	–	–	–	58.9
